PubChem BioAssay
Activity calls are given as the source filed them.

Assays:
[1] = system: Plasmodium falciparum Sir2 (PF13_0152, Sir2A); test: Plasmodium falciparum Sir2A binding compounds – biochemical, small-molecule microarray, 635 nm fluorescence, primary screen (AID 1098); settings: fluorescence 635 nm, higher = more signal;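 also: score merges spot fluorescence intensity with its signal-to-noise ratio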
[2] = probe aDKK1 binding to arrayed compounds – biochemical, biotinylated probe, 635/667 nm fluorescence, primary screen (AID 1099); settings: small-molecule microarray, higher = more signal;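 also: score merges 667nm spot fluorescence with signal to noise across triplicate slides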
[3] = probe aCHRDL2 binding to arrayed compounds – biochemical, biotinylated probe, 635/667 nm fluorescence, primary screen (AID 1100); settings: small-molecule microarray, higher = more signal
[4] = change in splice reporter luminescence, either direction, cell-based, HEK293, spliceosome inhibition project, primary screen (AID 1101); settings: HEK293 splicing luciferase reporter, 24 h, higher = more signal, called active from +8 up or from −8 down;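 also: HEK293 cells carrying a splicing-competent luciferase reporter gene; test concentration not given here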
[5] = target: Fibroblast growth factor 10 (Homo sapiens) (UniProt O15520); test: compounds binding fibroblast growth factor 10 – biochemical, small-molecule microarray, 635 nm fluorescence, primary screen (AID 1102); settings: FGF10 binding, fluorescence 635 nm, higher = more signal
[6] = system: glycogen synthase kinase-3 (GSK3A per assay name; protocol says GSK3B); test: compounds binding glycogen synthase kinase-3 – biochemical, small-molecule microarray, 635 nm fluorescence, GSK3A, primary screen (AID 1103); settings: fluorescence 635 nm, higher = more signal; also: the record names both GSK3A and GSK3B
[7] = target: Epidermal growth factor receptor (Homo sapiens) (UniProt P00533); test: compounds binding epidermal growth factor receptor – biochemical, small-molecule microarray, 635 nm fluorescence, primary screen (AID 1104); settings: EGFR binding, higher = more signal;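 also: score merges 667 nm emission intensity with spot signal to noise over triplicate slides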
[8] = target: Follistatin-related protein 3 (Homo sapiens) (UniProt O95633); test: compounds binding follistatin-related protein 3 – biochemical, small-molecule microarray, 635 nm fluorescence, primary screen (AID 1105); settings: FSTL3 binding, higher = more signal;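 also: score merges emission near 667 nm and signal to noise per printed spot across three slides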
[9] = target: Dickkopf-related protein 1 (Homo sapiens) (UniProt O94907); test: small molecules binding DKK1 protein – biochemical, small-molecule microarray, 635 nm fluorescence scan, primary screen (AID 1106); settings: higher = more signal;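 also: score merges emission near 667 nm with signal to noise over three replicate slides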
[10] = system: Inhibin beta A chain (activin A); test: small molecules binding activin A – biochemical, small-molecule microarray, 635 nm fluorescence scan, primary screen (AID 1107); settings: INHBA, higher = more signal;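 also: mouse activin A protein probed at 4.33 µg/mL on printed slides; score merges bound-protein fluorescence near 667 nm with spot signal-to-noise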
[11] = system: Human papillomavirus type 1a protein E7 (residues 44-93); test: small molecules binding HPV E7 44-93 – biochemical, small-molecule microarray, residues 44-93, 635 nm fluorescence, primary screen (AID 1108); settings: fluorescence 635 nm, higher = more signal;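 also: E7 fragment applied at 1 µg/mL in TBST for 1 h at 4 C; score combines spot fluorescence with its signal to noise ratio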
[12] = hepatitis C replication reporter changes, two-sided – Huh7 cells, luciferase reporter, HCV replication inhibitor project, primary screen (AID 1109); settings: Huh7 HCV replicon luciferase reporter, 48 h; higher = more signal;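 also: huh7 hepatoma cells harbouring a luciferase neomycin HCV replicon reporter; luciferase luminescence as measure of HCV replicon replication; test concentration not given here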
[13] = target: Left-right determination factor 2 (Homo sapiens) (UniProt O00292); test: small molecules binding LEFTY2 protein – biochemical, small-molecule microarray, 635 nm fluorescence scan, primary screen (AID 1110); settings: higher = more signal
[14] = target: Calmodulin-1 (Homo sapiens) (UniProt P0DP23); test: small molecules binding calmodulin-1 with EGTA – biochemical, small-molecule microarray, Cy5-labelled CALM1, profiling panel (AID 1111); settings: Cy5-CALM1 binding fluorescence, higher = more signal;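 also: labelled calmodulin applied in Tris saline Tween buffer holding calcium plus EGTA and DTT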
[15] = target: Calmodulin-1 (Homo sapiens) (UniProt P0DP23); test: small molecules binding Ca-loaded calmodulin-1 – biochemical, small-molecule microarray, Cy5-labelled CALM1, plus calcium, artefact control for SMM control-protein annotation, profiling panel (AID 1112); settings: Cy5-CALM1 binding fluorescence, higher = more signal;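 also: score merges spot fluorescence with signal to noise from triplicate slides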
[16] = probe aWnt5a binding to arrayed compounds – biochemical, biotinylated probe, 635/667 nm fluorescence, primary screen (AID 1113); settings: small-molecule microarray, higher = more signal;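 also: score merges 667 nm fluorescence intensity with signal-to-noise per printed feature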
[17] = probe aShh binding to arrayed compounds – biochemical, biotinylated probe, 635/667 nm fluorescence, primary screen (AID 1114); settings: small-molecule microarray, higher = more signal;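 also: probe is biotin-labelled aShh protein from a stem cell growth factor screen; measures binding of labelled protein to compounds printed on the slide; score merges feature fluorescence at 667 nm with signal-to-noise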
[18] = probe aNog binding to arrayed compounds – biochemical, biotinylated probe, 635/667 nm fluorescence, primary screen (AID 1115); settings: small-molecule microarray, higher = more signal;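 also: probe is biotinylated aNog protein used at 0.15 µg/mL for 1 h at 4 C; z-score combines 667 nm fluorescence of each spot with its signal to noise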
[19] = target: Torsin-1A-interacting protein 1 (Homo sapiens) (UniProt Q5JTV8); test: compound microarray binding of lysate hLAP1 – cell lysate, small-molecule microarray, COS7 lysate, 635/667 nm fluorescence, primary screen (AID 1116); settings: 635 nm fluorescence, higher = more signal
[20] = target: Alpha-bungarotoxin (Bungarus multicinctus) (UniProt P60615); test: compounds binding labelled alpha-BTX control protein – biochemical, small-molecule microarray, Alexa647 label, 635/667 nm fluorescence, artefact control for SMM control protein annotation, profiling panel (AID 1117); settings: alpha-BTX-A647 binding fluorescence, higher = more signal
Chain of Alpha-bungarotoxin (Bungarus multicinctus) (P60615 whole entry, looked up): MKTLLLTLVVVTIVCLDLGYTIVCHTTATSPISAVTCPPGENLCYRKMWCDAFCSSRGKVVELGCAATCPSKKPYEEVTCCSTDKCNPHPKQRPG

Chain of Left-right determination factor 2 (Homo sapiens) (O00292 whole entry, looked up): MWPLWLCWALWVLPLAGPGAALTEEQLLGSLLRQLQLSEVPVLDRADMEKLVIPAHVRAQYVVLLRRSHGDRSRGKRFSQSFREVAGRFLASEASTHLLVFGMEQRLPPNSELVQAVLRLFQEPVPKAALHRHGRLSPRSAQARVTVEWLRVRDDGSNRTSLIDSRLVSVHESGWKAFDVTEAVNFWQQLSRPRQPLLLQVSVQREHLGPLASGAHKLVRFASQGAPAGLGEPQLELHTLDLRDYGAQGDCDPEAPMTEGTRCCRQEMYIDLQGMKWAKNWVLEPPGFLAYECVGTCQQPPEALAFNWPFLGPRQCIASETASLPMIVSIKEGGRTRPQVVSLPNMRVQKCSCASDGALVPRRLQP
Chain of Follistatin-related protein 3 (Homo sapiens) (O95633 whole entry, looked up): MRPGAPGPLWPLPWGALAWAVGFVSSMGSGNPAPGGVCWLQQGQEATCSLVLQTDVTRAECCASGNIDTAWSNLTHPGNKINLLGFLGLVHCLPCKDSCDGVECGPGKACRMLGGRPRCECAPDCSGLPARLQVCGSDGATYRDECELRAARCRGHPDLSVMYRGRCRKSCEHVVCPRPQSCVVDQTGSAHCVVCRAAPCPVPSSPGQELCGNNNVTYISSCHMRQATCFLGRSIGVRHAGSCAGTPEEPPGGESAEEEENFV
Chain of Dickkopf-related protein 1 (Homo sapiens) (O94907 whole entry, looked up): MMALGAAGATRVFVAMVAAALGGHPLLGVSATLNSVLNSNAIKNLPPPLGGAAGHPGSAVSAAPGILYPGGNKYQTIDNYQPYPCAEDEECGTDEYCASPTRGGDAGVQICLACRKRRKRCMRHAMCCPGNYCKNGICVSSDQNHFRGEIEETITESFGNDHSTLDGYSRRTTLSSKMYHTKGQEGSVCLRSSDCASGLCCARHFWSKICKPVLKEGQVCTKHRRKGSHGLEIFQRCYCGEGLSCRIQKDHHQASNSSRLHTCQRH
Chain of Torsin-1A-interacting protein 1 (Homo sapiens) (Q5JTV8 whole entry, looked up): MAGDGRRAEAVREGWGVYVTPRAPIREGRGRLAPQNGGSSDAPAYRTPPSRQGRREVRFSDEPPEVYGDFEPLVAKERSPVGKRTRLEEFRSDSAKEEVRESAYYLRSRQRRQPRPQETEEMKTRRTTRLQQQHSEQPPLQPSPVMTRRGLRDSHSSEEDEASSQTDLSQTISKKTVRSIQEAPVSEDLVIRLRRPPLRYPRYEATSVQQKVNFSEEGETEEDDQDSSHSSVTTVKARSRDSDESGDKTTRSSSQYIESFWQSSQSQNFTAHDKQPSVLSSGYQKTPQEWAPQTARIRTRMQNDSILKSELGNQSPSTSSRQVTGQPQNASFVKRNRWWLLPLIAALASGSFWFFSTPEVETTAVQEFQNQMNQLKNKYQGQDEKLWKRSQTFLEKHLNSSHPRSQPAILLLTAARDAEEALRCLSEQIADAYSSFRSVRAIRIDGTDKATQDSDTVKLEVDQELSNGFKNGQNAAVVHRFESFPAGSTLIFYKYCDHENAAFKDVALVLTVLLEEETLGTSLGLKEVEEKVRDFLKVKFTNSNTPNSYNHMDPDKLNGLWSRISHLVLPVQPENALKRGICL
Chain of Fibroblast growth factor 10 (Homo sapiens) (O15520 whole entry, looked up): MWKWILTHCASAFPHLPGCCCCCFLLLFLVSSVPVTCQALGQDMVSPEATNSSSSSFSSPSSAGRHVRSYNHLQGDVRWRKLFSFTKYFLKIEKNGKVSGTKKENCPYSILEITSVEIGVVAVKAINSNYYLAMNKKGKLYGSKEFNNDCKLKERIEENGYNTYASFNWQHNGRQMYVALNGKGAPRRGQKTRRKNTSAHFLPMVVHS
Chain of Epidermal growth factor receptor (Homo sapiens) (P00533 whole entry, looked up): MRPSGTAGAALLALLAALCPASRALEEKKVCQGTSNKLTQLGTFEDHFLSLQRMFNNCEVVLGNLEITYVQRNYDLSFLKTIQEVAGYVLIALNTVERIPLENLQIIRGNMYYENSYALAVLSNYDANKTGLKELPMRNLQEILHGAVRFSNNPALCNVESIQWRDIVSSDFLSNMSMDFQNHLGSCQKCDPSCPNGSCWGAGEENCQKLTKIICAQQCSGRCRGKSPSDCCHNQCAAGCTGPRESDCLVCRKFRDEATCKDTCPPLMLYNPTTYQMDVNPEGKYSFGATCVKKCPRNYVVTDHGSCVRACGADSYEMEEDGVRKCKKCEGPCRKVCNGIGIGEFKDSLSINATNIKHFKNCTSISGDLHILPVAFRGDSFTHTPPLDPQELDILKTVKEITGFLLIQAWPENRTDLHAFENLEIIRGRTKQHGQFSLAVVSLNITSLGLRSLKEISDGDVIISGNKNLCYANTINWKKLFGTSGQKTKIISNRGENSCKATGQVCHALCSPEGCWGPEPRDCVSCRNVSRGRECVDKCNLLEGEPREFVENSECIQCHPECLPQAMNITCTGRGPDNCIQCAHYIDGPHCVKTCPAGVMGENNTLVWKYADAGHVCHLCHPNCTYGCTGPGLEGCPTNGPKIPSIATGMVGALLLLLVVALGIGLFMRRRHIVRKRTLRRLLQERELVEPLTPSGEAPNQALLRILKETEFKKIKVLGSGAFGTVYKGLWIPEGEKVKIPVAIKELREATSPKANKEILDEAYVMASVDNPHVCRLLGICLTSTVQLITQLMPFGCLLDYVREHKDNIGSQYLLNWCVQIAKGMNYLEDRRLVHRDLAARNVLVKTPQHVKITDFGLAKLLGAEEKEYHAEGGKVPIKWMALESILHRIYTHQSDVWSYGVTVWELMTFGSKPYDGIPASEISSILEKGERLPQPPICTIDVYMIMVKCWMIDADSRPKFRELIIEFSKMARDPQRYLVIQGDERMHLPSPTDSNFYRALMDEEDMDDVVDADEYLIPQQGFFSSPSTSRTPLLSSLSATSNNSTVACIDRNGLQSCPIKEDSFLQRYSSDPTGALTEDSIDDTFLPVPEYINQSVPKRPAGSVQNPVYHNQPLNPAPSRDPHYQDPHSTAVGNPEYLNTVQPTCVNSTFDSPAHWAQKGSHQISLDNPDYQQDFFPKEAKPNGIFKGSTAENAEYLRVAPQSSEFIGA

SMILES	composite z-score [1]	composite z-score [2]	composite z-score [3]	z-score [4]	composite z-score [5]	composite z-score [6]	composite z-score [7]	composite z-score [8]	composite z-score [9]	composite z-score [10]	composite z-score [11]	z-score [12]	composite z-score [13]	composite z-score [14]	composite z-score [15]	composite z-score [16]	composite z-score [17]	composite z-score [18]	composite z-score [19]	composite z-score [20]
C=CCC1(CC=C)C[C@H]2CO[C@H](c3ccc(OC)cc3)N2C1=O	0.695	-0.17	0.317	-0.512 (inactive)	-0.193	-0.217	0.291	0.576	0.917	1.55	-0.107	0.805	0.447	-1.56	-2.31	-0.124	-0.271	-0.0887	0.656	0.278
CCCNC(=O)[C@@]1(Sc2ccc(C)cc2)CC(=O)N(Cc2cc(C(F)(F)F)cc(C(F)(F)F)c2)[C@@H]1c1ccc(CO)cc1I	1.24	0.832	1.11	-2.39 (inactive)	-0.544	-0.656	-0.711	-0.372	-0.799	1.08	-0.536	-1.41	-1.58	1.54	1.11	-0.0512	0.0141	0.573	1.68	0.521
C#CCOc1ccc(C[C@H]2C(=O)O[C@H](Cc3ccccc3)[C@H](/C=C/C3CC3)N2CC#C)cc1	1.32	-0.162	-0.0338	-1.18 (inactive)	-0.425	-0.526	-0.925	-0.566	-0.175	0.809	-0.462	-2.14	-0.36	-0.491	-0.685	-0.176	-0.153	-0.433	0.204	0.0192
C#CCN1C(C(=O)OCC)OC[C@H]1c1ccccc1 (stereo not given in full)	0.312	0.461	-0.502	-0.577 (inactive)	0.388	-0.0229	0.421	0.901	0.428	-0.352	1.35	-0.354	0.677	-0.128	-0.605	-0.175	-0.167	-0.21	1.49	0.327
COc1ccc(C(=O)Nc2cccc(CN3C(=O)[C@@]4(O[C@@H](CCO)[C@H]([Si](C)(C)c5ccc(OC)cc5)[C@H]4C)c4ccccc43)c2)cc1	0.775	0.481	0.666	1.92 (inactive)	0.0414	0.2	-0.121	0.131	0.19	1.49	0.721	-5.15	-0.0057	1.08	1.03	-0.0721	-0.0146	0.0043	0.0777	0.689
COC(=O)C1=CC(c2ccc(CO)cc2)=CC(c2cccs2)N(C)C=C1C(=O)OC (stereo not given)	1.52	0.772	1.13	-1.77 (inactive)	-0.0489	-0.57	-0.407	0.409	-0.813	1.46	-0.526	-0.176	-0.76	1.36	0.774	-0.096	0.138	0.603	0.107	0.765
